The source of these data is PubChem BioAssay AID623877 (Johns Hopkins Ion Channel Center, 2012).

Molecules are shown by their SMILES. Hit rate of the full screen: of about 340,000 compounds, about 1,000 (0.29%) were called active.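 Rule for the calls: active = fluorescence-ratio B-score plate-corrected deviation score at least 3 library SD below zero, with starting fluorescence score within 5 deviations; inactive = the rest.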 The entries come from a sample that favours actives as a whole.

Chain of Anoctamin-1 (Mus musculus) (Q8BHY3 whole entry, looked up): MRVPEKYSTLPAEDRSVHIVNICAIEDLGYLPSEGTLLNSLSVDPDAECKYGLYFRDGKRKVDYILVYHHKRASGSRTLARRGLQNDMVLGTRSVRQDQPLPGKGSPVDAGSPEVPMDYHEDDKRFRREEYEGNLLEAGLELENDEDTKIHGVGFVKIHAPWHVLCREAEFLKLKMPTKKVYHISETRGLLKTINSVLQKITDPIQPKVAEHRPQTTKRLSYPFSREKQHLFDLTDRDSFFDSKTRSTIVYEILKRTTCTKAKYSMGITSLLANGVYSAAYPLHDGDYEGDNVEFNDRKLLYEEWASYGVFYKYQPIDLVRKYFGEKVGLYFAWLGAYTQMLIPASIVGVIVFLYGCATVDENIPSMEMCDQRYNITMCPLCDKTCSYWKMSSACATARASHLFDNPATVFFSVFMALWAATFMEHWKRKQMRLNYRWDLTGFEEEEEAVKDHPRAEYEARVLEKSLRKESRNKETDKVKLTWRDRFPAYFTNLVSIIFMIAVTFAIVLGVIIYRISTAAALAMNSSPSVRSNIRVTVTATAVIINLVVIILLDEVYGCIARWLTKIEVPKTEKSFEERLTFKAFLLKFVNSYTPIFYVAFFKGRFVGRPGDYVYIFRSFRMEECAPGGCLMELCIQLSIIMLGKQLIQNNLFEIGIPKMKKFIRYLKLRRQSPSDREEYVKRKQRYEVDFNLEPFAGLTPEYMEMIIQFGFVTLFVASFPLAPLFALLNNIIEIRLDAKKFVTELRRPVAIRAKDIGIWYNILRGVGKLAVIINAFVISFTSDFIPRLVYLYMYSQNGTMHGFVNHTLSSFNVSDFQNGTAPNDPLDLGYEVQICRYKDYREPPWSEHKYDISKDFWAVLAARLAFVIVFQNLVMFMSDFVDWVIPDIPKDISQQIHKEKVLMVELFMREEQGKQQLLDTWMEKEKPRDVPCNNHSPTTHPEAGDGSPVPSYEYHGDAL

The test has as its target Anoctamin-1 (Mus musculus) (UniProt Q8BHY3). As to the kind of experiment: TMEM16A chloride channel activators or potentiators, primary screen, cell-based, HTS (AID 623877).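 For B-score: channel opened by trigger with iodide after compound preincubation; score built on the fluorescence ratio of max minus min over baseline; more negative score means more quench and so TMEM16A activation or potentiation.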 The conditions noted are these: HEK293 TMEM16A/YFP-H148Q/I152L, iodide quench fluorescence, at 10 µM; active compounds read low.
With `Cc1ccc(S(=O)(=O)NC(C(=O)N2CCOCCOCCOCCOCC2)c2ccccc2)cc1` (stereo unspecified), the B-score result is “inactive”.
The entry for `O=C(CN1CCN(c2ccccc2O)CC1)NC(=O)NCc1ccccc1` is “inactive”; for `COC(=O)/C=C\C(=O)Nc1cccc([N+](=O)[O-])c1` it is -4.72 (active).
Regarding `COc1ccc(Cn2c(=O)cc(C)[nH]c2=S)cc1`, the B-score entry was “inactive”.
The figure for `FC(F)(F)c1cccc(NC(=S)Nc2cccc(Cl)c2)c1` is -5.69 (active); for `O=C(NCCCN1CCN(c2ccccc2F)CC1)C1CCC(=O)N1C1CCCCC1` (stereo unspecified) it is “inactive”; for `CCCC(C)n1[nH]c(=O)c2c(C)cc(C)nc21` (stereo unspecified) it is “inactive”.
With `Cc1ccc(S(=O)(=O)N2CCOCC2)cc1C(=O)Nc1ccccc1N1CCCC1`, the B-score result was “inactive”.
The figure for `CCN(CCCCOC(=O)c1ccc(OC)c(OC)c1)C(C)Cc1ccc(OC)cc1` (stereo unspecified) is -9 (active); for `CCCCNCc1ccc(SC)cc1` it is “inactive”; for `Cc1noc(/C=C/c2ccco2)c1S(=O)(=O)N1CCC(C(=O)Nc2ccc(Cl)cn2)CC1` it is “inactive”.
Regarding `Cc1ccccc1-n1c(SCC(=O)NCc2cccs2)nnc1-c1ccncc1`, the B-score is -9.87 (active).
The entry for `O=C(c1ccc2c(c1)C(=O)N(c1ccc(Cl)cc1)C2=O)N1CCN(c2ccccn2)CC1` is “inactive”.
For `CCCS(=O)(=O)N1CCCC(C(=O)NCc2ccco2)C1` (stereo unspecified), the B-score result was “inactive”.
For `CCOC(=O)CSc1nnc(CNC(=O)Cc2ccccc2)n1-c1ccccc1OC`, the B-score entry was “inactive”.
The figure for `CC(=O)C[C@@H](O)CC(=O)[C@H]1OC(=O)CCCCCCc2ccccc21` is -17.5 (active); for `O=C(OCC(=O)N1CCN(C(=O)c2ccco2)CC1)c1cccc(O)c1` it is “inactive”.
The entry for `COc1cccc(C(=O)N2CCC(n3nccc3NC(=O)C3CCOC3)CC2)c1` (stereo unspecified) is “inactive”; for `COc1ccccc1N1CCN(C(=O)c2ccc(Cl)c(S(=O)(=O)N3CCCC3)c2)CC1` it is “inactive”; for `Oc1cc2c(cc1O)CN(C(=S)NCCc1ccc(Cl)cc1)CCC2` it is “inactive”.
Consider `C=CCSc1nnc(N2C(=O)C(O)=C(C(=O)c3ccco3)C2c2ccc(F)cc2)s1` (stereo unspecified), for which the B-score is -5.81 (active).
Turning to `CCOc1cc(C(=O)N(Cc2ccccc2)c2ccc(C)cc2)ccc1OCC(=O)N1CCOCC1`, the B-score result was “inactive”.
The figure for `C=CC(COCc1ccccc1)N(Cc1ccccc1)S(=O)(=O)c1ccccc1Br` (stereo unspecified) is -4.97 (active); for `Nc1nc(NC(=O)/C=C/c2ccccc2)nn1-c1ccccc1` it is “inactive”.
Take `O=C(CN1CCCSc2ccccc21)N1CCN(S(=O)(=O)c2ccccc2)CC1`: the B-score result is “inactive”.
For the compound `CCn1c(Cc2ccccc2)nnc1SCc1nc2ccccc2c(=O)[nH]1`, the B-score result was “inactive”.
Consider `O=C(CN1CCN(Cc2ccc(F)cc2Cl)C1=O)NCc1cccs1`, for which the B-score result is “inactive”.
The entry for `O=C(NCc1ccco1)C1CCCN(S(=O)(=O)c2ccccc2)C1` (stereo unspecified) is “inactive”; for `CCCCC(=O)NNC(=S)NC(=O)C(c1ccccc1)c1ccccc1` it is -5.16 (active); for `Cc1ccc(CCNC(=O)C2CCN(S(=O)(=O)N3CCCC3)CC2)cc1` it is “inactive”.
On to `O=C(O)c1cccc2c1C(=O)N(C1CCCCC1)C2`, for which the B-score entry is “inactive”.
As for `Cc1cc(C)c(-c2c(O)c3ccccc3n(C)c2=O)c(C)c1`, the B-score result was “inactive”.
Turning to `CCCC(C(=O)n1nc(C)cc1C)C(NS(=O)(=O)c1ccc(C)cc1)c1ccccc1` (stereo unspecified), the B-score was -8.83 (active).
The figure for `CCn1c(COc2ccccc2)nnc1SCC(=O)Nc1ccc2c(c1)OCCO2` is -32.9 (active); for `COC(=O)c1ccc(C(NC(=O)OCc2ccccc2)/C(F)=C/[C@@H](C)C(=O)O)cc1` (stereo partly specified) it is “inactive”; for `COc1ccc(Cl)cc1NC(=O)Cn1nc(-c2ccc(C)cc2)n(C)c1=S` it is “inactive”.
The entry for `O=C(COC(=O)c1ccncc1)Nc1ccc2c(c1)OCO2` is “inactive”.
As to `Cc1ccc(CNC(=O)c2cccnc2Cl)cc1`, the B-score entry was “inactive”.
On to `CCOc1ccccc1NC(=S)NC(=O)CCc1ccccc1`, for which the B-score entry is “inactive”.
The entry for `Cc1cc(=O)n2nc(N3CCCC(C(=O)NCc4ccc(Cl)cc4)C3)sc2n1` (stereo unspecified) is “inactive”; for `CCOC(=O)c1c(/N=C/C2C(=O)CC(C)(C)CC2=O)sc(C)c1C` it is “inactive”; for `CC(=O)Nc1ccc(C(=O)Nc2cc(S(=O)(=O)N3CCOCC3)ccc2N2CCOCC2)cc1` it is “inactive”.
Turning to `CCC(C)NC(=O)CCCc1ccccc1` (stereo unspecified), the B-score result was “inactive”.
The figure for `COc1ccc(Cn2c(O)c(/C=C3/C=CC=N3)c(=O)[nH]c2=O)cc1` is -5.62 (active); for `CCc1cccc(NC(=O)COC(=O)C2CCN(c3ccc(C(F)(F)F)cn3)CC2)c1` it is “inactive”.
The entry for `O=c1oc2ccccc2c(=O)c2ccccc12` is “inactive”.
In the case of `CC(OC(=O)CCCc1c[nH]c2ccccc12)C(=O)Nc1ccc(S(N)(=O)=O)cc1` (stereo unspecified), the B-score entry is “inactive”.
For `CCNC(=O)NC(=O)C(C)OC(=O)c1cc(S(=O)(=O)N2CCCCCC2)ccc1OC` (stereo unspecified), the B-score entry is “inactive”.
For `CC(C)N(Cc1ccccc1)C(=S)Nc1ccc(OC(F)F)cc1`, the B-score entry is “inactive”.
The entry for `NS(=O)(=O)c1ccc(NC(=O)COC(=O)c2c3c(nc4ccccc24)/C(=C\c2ccc4c(c2)OCO4)CCC3)cc1` is “inactive”; for `S=c1nc2ccccc2c2nc(-c3cccnc3)[nH]n12` it is “inactive”; for `Cc1ccc(CN2CCN(Cc3ccccc3-c3ccco3)CC2CCO)o1` (stereo unspecified) it is “inactive”.
The entry for `CC(C)c1nc2oc3c(N4CCN(C)CC4)ncnc3c2c2c1CCC2` is “inactive”.
In the case of `COc1ccc(C(=O)N(C)Cc2ccc(OC)c(OC)c2OC)cc1S(=O)(=O)N1CCOCC1`, the B-score result is “inactive”.
The entry for `CN(C(=O)c1cccc(NC(=O)Cc2ccc(NC(=O)C3CCCN(C(=O)C4CCCC4)C3)cc2)c1)C1CCC1` (stereo unspecified) is “inactive”; for `Nc1nnc(SCC(=O)NC2CCCc3ccccc32)s1` (stereo unspecified) it is -16.7 (active).
Turning to `Cc1ccc(-c2csc(C(C#N)=C(O)CN3CCN(C(=O)c4ccco4)CC3)n2)cc1`, the B-score entry is “inactive”.
As for `Nc1ccc2c(c1)C(=Cc1cccnc1)c1ccccc1-2`, the B-score result is “inactive”.
On to `NC(=O)C1CCN(C(=O)c2cn(-c3ccccc3)nc2-c2cccnc2)CC1`, for which the B-score result is “inactive”.
The figure for `CC(=O)OC(C)C[N+](C)(C)C` (stereo unspecified) is -7.27 (active); for `O=C(NCCCc1ccccc1)c1cc(COc2c(F)cccc2F)on1` it is “inactive”.
